Bioassay records: PubChem, National Center for Advancing Translational Sciences (NCATS)
ALDH1A1 inh – blocks purified human ALDH1A1 activity | Purified ALDH1A1, NADH fluorescence, propionaldehyde substrate | Potency, µM (series often up to 75.3 µM), for the others: top-dose activity, negative = inhibition, actives largely listed as inhibitors | 220,000 compounds, 7.3% hits | AID 1030; active = well fitted inhibition curve with a large enough effect, not every such curve was filed as active; inconclusive = small, poorly fitted or top-dose-only effect, or another doubt; inactive = no such curve, though single readings can be large or run the other way;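 note: potency is the fitted concentration of half-maximal effect; plate controls were no enzyme wells and a reference inhibitor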
Target sequence (P00352 whole entry, looked up): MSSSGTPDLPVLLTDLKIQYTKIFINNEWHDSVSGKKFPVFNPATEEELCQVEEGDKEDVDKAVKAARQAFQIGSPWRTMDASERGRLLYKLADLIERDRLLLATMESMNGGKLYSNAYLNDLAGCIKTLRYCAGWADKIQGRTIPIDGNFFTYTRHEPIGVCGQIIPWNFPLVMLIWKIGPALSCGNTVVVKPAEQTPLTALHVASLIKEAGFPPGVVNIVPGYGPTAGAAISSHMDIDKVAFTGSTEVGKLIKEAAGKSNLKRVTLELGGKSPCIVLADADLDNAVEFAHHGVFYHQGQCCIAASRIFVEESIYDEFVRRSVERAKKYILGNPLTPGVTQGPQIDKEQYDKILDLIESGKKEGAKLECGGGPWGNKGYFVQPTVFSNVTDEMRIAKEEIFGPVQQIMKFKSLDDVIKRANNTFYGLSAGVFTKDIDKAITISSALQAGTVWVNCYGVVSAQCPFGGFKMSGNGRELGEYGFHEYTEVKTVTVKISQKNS
IMPase cell inh – IMPase inhibition in cells. P97697. CHO-M1 cells, IP1 accumulation, HTRF TR-FRET ratio. inhibition (IP1 accumulation), % at 46.1 µM. 120,000 tested, under 10 active; active = well fitted curve in the direction sought with a large enough effect in the signal ratio, not every such curve was filed as active; inconclusive = small, poorly fitted or top-dose-only effect, or a change in a side signal; inactive = no such curve, though single readings can be large or run the other way; the % refers to the signal ratio;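 note: cells stimulated with carbachol in lithium chloride buffer; plate controls were DMSO basal wells for no effect and reference inhibitor wells for full effect; higher means more IMPase inhibition seen as more IP1 and lower FRET ratio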
Target sequence (P97697 whole entry, looked up): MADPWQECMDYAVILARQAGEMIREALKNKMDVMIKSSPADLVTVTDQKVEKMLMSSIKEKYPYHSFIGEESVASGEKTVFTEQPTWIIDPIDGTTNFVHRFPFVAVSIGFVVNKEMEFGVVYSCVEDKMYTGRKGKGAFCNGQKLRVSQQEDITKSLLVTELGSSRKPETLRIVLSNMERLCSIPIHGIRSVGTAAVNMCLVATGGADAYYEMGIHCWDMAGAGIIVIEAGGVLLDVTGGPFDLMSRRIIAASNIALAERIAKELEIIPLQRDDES
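The IP-One HTRF competitive assay in carbachol-stimulated CHO-M1 cells quantifies cellular IP1. Compounds spanned up to 46 uM final, and activity is expressed as AC50 from concentration-response fits of the ratio and donor data.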
12-hLO inh – 12-hLO (ALOX12) enzyme inhibition; P18054; purified 12-hLO, xylenol orange hydroperoxide absorbance; Potency, µM (series often up to 57.1 µM), inactives show top-dose activity change, negative = inhibition, most hits filed as inhibitors; 150,000 compounds, 0.12% hits; AID 1452; note: potency is the fitted concentration of half-maximal effect; nearly all actives have a fitted effect of over 55% in size
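Hydroperoxide formation by human 12-lipoxygenase from 40 uM arachidonic acid was followed colorimetrically via ferric-xylenol orange complex, using the 573/405 nm absorbance ratio. Enzyme concentration was 150 nM, with 30 min reaction at room temperature.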
IMPase Li inh – IMPase inhibition in cells with lithium potentiation; AID 1457; CHO-M1 cells, IP1 TR-FRET (IP-One), carbachol + lithium; Potency, µM (highest dose often 59.4 µM), for inactives: at the highest dose activity, negative = IMPase inhibition, actives largely listed as inhibitors; 210,000 compounds, 0.35% hits;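 note: IP1 builds up when IMPase is blocked and the TR-FRET signal falls; potency is the fitted concentration of half-maximal effect; plate controls were basal vehicle for no effect and high inhibitor control for full effect; nearly all actives have a fitted effect of over 50% in size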
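CHO cells stably expressing M1 receptor (2000/well) were cultured 16–30 h, then exposed to compounds with a small lithium addition for 30 min at 37C. IP1 was measured by TR-FRET competition; AC50 from Hill fits.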
PNC assembly inh – blocks assembly of the perinucleolar compartment; PC3M PTB-GFP, PNC prevalence imaging, 16 h; active compounds read low; activity change (PNC), negative = inhibition, % at 10 µM; 140,000 compounds, 3.1% hits;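 active = readout at or below -70, meaning at least 70% loss of cells showing the perinucleolar compartment, a nuclear body marking cancer cells; inconclusive = readout between -30 and a set limit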;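 note: plate controls were DMSO wells for no effect and camptothecin positive control wells for full effect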
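Read-out is percentage of cells bearing a perinucleolar compartment, from automated 20x imaging of fixed, Hoechst-stained PC3M PTB-GFP cells. Cells were seeded 4 h, then exposed 16 h to compound (23 nl of library stock) in duplicate plates.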
HPGD inh – HPGD (human) dehydrogenase inhibition | P15428 | purified HPGD, NADH fluorescence kinetic, PGE2 substrate | Potency, µM, for the others: top-dose activity change, negative = inhibition, hits mostly inhibitors | 150,000 compounds, 4.3% hits | AID 894; active = well fitted inhibition curve with a large enough effect, not every such curve was filed as active; inconclusive = small, poorly fitted or top-dose-only effect, or another doubt; inactive = no such curve, though single readings can be large or run the other way; note: potency is the fitted concentration of half-maximal effect
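NADH formation kinetics: reaction with 30 uM PGE2 and 1 mM NAD+ (final), 20 nM enzyme, Tris-HCl pH 8 with Tween 20, after 15 min compound preincubation at room temperature. Fluorescence change, last versus first of five reads.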
* = called active by the depositor; ? = inconclusive; . = no result given; [ ] = remark or other dose. Shown are actives, neighbours in structure and some others; about 11% of the full set was active somewhere. Unless noted, calls come from the whole dose curve; as a rule, active = well fitted curve in the direction sought with a large enough effect; inconclusive = small, poorly fitted or top-dose-only effect, or another doubt; inactive = no such curve, though single readings can be large; an effect the other way counts as inactive or inconclusive. Unless noted, % is set by controls: 0 for no effect and ±100 for the full control effect.

SMILES | ALDH1A1 inh | IMPase cell inh | 12-hLO inh | IMPase Li inh | PNC assembly inh | HPGD inh
Cc1cc(C(C#N)c2ccccc2F)n2ncnc2n1 (stereo not given) | 16µM* | . | . | 21% | . | .
O[C@@H](c1cc(-c2ccccc2)nc2c1ccc1ccccc12)[C@@H]1CCCCN1 | . | . | -4%[11.4 µM] | . | . | .
CC(=O)N1c2ccccc2C(C)(c2ccc(C)cc2)CC1(C)C (stereo not given) | . | -4 | . | . | . | .
Cc1ccccc1NC(=O)c1c(C)nn(-c2ccccc2)c1Cl | ? | . | -4% | -4% | 9 | 28µM*
CCC1CCCCN1C(=O)CSc1nnc(-c2ccc(OC)cc2)o1 (stereo not given) | ? | 2 | -3% | 0% | -2 | -12%
COc1ccc(S(=O)(=O)NN=C2CCCC2)cc1 | ? | -7 | 5% | -14%[38.3 µM] | 61 | 0%
O=C(O)Cc1cccc(OCCCN(Cc2cccc(C(F)(F)F)c2Cl)CC(c2ccccc2)c2ccccc2)c1 | ? | . | -6%[0.00818 µM] | -22% | . | -18%
CCCCc1cc(=O)oc2cc(C)c(CN3CCCC3)c(O)c12 | 22µM* | 0 | -20% | 13%[38.3 µM] | 4 | -17%
CCc1ccc(CCC(=O)Nc2ncc(Cc3ccccc3Cl)s2)o1 | ? | -6 | -7% | -12% | -91* | -26%
CN(C)CCNC(=O)c1cc2c(s1)-c1ccccc1OC2 | ? | -19 | 3% | 8.9µM* | 18 | ?
CCN(CC)S(=O)(=O)c1cccc(NC(=O)/C=C/c2cccc([N+](=O)[O-])c2)c1 | 7.9µM* | -1 | -5% | 21% | 7 | -12%
CC1CCc2c(sc(N)c2C(N)=O)C1 (stereo not given) | 13µM* | -7 | -6% | 7%[38.3 µM] | 8 | ?
N#Cc1c(NC(=O)Cn2nc(C(F)(F)F)c3c2CCCC3)sc2c1CCC2 | 7.9µM* | 0 | -14% | -5%[38.3 µM] | 57 | 8.9µM*
CCOC(=O)CCN1C(=O)[C@H]2[C@H]3[C@H](O)[C@H](O)C/C(=N/O[C@@H]4O[C@@H](COC(C)=O)[C@@H](OC(C)=O)[C@@H](OC(C)=O)[C@H]4OC(C)=O)[C@H]3CC[C@@H]2C1=O | 0%[13.5 µM] | . | . | . | . | .
CCc1ccc(C(=O)CSC2=C(C#N)C(c3ccco3)C(C(C)=O)=C(C)N2)cc1 (stereo not given) | ? | 3 | -22% | 19%[38.3 µM] | 34 | ?
S=C(NCCc1c[nH]c2ccccc12)NC1CC1 | 3% | . | . | 2% | . | .
COc1ccccc1NC(=O)CC1Nc2ccccc2NC1=O (stereo not given) | 28µM* | 5 | -12% | 19%[38.3 µM] | ? | ?
Cn1ccc(C(=O)N2CCCc3ccccc32)n1 | 13% | 0 | -2% | 0%[38.3 µM] | -14 | 2%
Cc1nn(-c2nnc(NCc3ccccc3)nn2)c(C)c1Br | 28µM* | . | -18% | -4% | ? | 14µM*
CCC(C)NC(=O)CSc1nnc(-c2c[nH]c3ccccc23)o1 (stereo not given) | 3% | . | . | 9% | . | .
O=c1c(F)cn(C2CCCO2)c(=O)n1Cc1c(Cl)cccc1Cl (stereo not given) | -1% | 4 | 2% | 47%[38.3 µM] | -9 | 16µM*
CCOC(=O)c1nnn(-c2nonc2N)c1CSc1ccc(C)cc1 | 4.5µM* | 10 | -20% | 17%[38.3 µM] | 3 | -23%
Nc1nc2c(ncn2C2OC(CO)CC2O)c(=O)[nH]1 (stereo not given) | 2% | . | 1% | -1% | . | -11%
CCOC(=O)CCc1c(C)nc(SCCCn2c(=O)[nH]c3ccccc32)c(C#N)c1C | 32µM* | -6 | 5% | 20%[38.3 µM] | 32 | 16µM*
CCOc1cc(N2CCOCC2)c(OCC)cc1NC(C)C(=O)N1CCC(C)CC1 (stereo not given) | 11µM* | 4 | -19% | . | ? | .
SMILES | ALDH1A1 inh | IMPase cell inh | 12-hLO inh | IMPase Li inh | PNC assembly inh | HPGD inh
COc1ccccc1CCn1c(=O)c(-c2ccc(F)c(F)c2)nc2cncnc21 | 3% | . | . | 17% | . | .
CCOC(=O)c1c(NC(=O)CSc2ncn[nH]2)sc(C)c1C | 25µM* | -9 | 6% | -3% | ? | -14%
CCOC(=O)COc1ccc(S(=O)(=O)c2ccc(OCC(=O)OCC)cc2)cc1 | -5% | 0 | 3% | -4%[38.3 µM] | 30 | -3%
CC(OC(=O)c1oc2ccccc2c1CSC1CCCCC1)C(=O)NC(N)=O (stereo not given) | 2µM* | . | 3% | 1% | 6 | -17%
Cc1ccc(CCNC(=O)C2CCCN(S(=O)(=O)c3cccc4nsnc34)C2)cc1 (stereo not given) | -5% | 7 | -4% | -13%[38.3 µM] | ? | -18%
Cc1ccc2c(c1)C(=O)OC(C(=O)Nc1ncc(Cc3ccccc3Cl)s1)C2 (stereo not given) | . | -7 | . | . | . | .
COc1ccc(C(=O)Nc2ccc(N3CCN(C)CC3)cc2)cc1[N+](=O)[O-] | ? | . | . | 10% | . | .
CCC(=O)Nc1sc2c(c1C(N)=O)CCC2 | -17% | -1 | -5% | 4%[38.3 µM] | -100* | -14%
O=C(N/N=C/c1ccc(N2CCOCC2)o1)c1cccc([N+](=O)[O-])c1 | 18µM* | . | 0% | 16% | 42 | -27%
c1ccc(COCc2ccccc2)cc1 | -15% | . | 1% | -1% | . | -12%
Cc1ccc(C(CC(=O)N2CCCC2)c2ccccc2)c(O)c1C (stereo not given) | 6% | 6 | -7% | 26%[38.3 µM] | 15 | 7.9µM*
Cc1ccc(CNC(=O)CC2Nc3c4ccccc4nc(=S)n3C2=O)cc1 (stereo not given) | -14% | . | . | 5.6µM* | . | .
CCNc1ccc(S(=O)(=O)N(C)C)cc1NCC(=O)Nc1ccccc1Cl | 8.9µM* | . | . | 4% | . | .
NC(=O)C1CCN(C2CC(=O)N(c3cccc(F)c3)C2=O)CC1 (stereo not given) | 22µM* | -2 | 1% | 13%[38.3 µM] | 15 | 0%
CC(C)c1ccc(N(C(=O)c2csnn2)C(C(=O)NC(C)(C)C)c2cccnc2)cc1 (stereo not given) | 0.71µM* | . | . | 10% | . | .
O=C1C(Cl)=C(NCC2CCCO2)C(=O)N1c1ccccc1 (stereo not given) | 5% | ? | -12% | . | 8 | .
COc1ccc(CC(=O)OCC(=O)Nc2ccc(N3CCOCC3)cc2)cc1 | 25µM* | . | . | . | . | .
Cc1ccc(C2CC(=O)NC(SCCC(C)C)=C2C#N)cc1 (stereo not given) | 13µM* | 14 | -6% | 14%[38.3 µM] | 1 | ?
Cc1ccc(NC(=O)c2c(C)nn(-c3ccccc3)c2Cl)cc1 | 2% | 5 | -9% | 2% | -18 | 14µM*
N#Cc1ccc(CN2CCCC3(CCN(C(=O)c4cc(C(F)(F)F)cc(C(F)(F)F)c4)CC3)C2)cc1 | 2% | . | -2% | 15% | . | -12%
COc1nc2ccccc2c(=O)n1OCC(C)C | 14µM* | 8 | -1% | -7%[38.3 µM] | -82* | -18%
COc1ccccc1CNc1ccnc(-c2ccccc2OC)n1 | -2% | . | . | 14% | . | .
CO[C@@H]1COC(=O)[C@@H](C)NC(=O)C/C=C\[C@@H](C)[C@H](NS(=O)(=O)c2ccc(C)cc2)COC(=O)[C@H](C)NC(=O)C/C=C\[C@H]1C | 9%[13.5 µM] | . | . | . | . | .
O=C(O)c1cccc(-n2cccc2/C=C2/NC(=O)N(Cc3ccccc3F)C2=O)c1 | 14µM* | . | . | 6% | . | .
